Molecules are shown by their SMILES. For some of these results: Measured potencies and affinities stand elsewhere.

Parameters in all cases: scale not given: direction of the effect not stated beside the values
Assay [1] has as its target Protein translocase subunit SecA (Escherichia coli (strain K12)) (UniProt P10408). In words: Assay to Identify E. coli SecA ATPase Inhibitors. It counts as functional. To be noted: 30 µM.
Assay [2] concerns the target T1, Ubiquitin-activating enzyme e1, putative (Leishmania donovani (strain BPK282A1)) (UniProt E9BSI1).
T1 sequence (whole entry): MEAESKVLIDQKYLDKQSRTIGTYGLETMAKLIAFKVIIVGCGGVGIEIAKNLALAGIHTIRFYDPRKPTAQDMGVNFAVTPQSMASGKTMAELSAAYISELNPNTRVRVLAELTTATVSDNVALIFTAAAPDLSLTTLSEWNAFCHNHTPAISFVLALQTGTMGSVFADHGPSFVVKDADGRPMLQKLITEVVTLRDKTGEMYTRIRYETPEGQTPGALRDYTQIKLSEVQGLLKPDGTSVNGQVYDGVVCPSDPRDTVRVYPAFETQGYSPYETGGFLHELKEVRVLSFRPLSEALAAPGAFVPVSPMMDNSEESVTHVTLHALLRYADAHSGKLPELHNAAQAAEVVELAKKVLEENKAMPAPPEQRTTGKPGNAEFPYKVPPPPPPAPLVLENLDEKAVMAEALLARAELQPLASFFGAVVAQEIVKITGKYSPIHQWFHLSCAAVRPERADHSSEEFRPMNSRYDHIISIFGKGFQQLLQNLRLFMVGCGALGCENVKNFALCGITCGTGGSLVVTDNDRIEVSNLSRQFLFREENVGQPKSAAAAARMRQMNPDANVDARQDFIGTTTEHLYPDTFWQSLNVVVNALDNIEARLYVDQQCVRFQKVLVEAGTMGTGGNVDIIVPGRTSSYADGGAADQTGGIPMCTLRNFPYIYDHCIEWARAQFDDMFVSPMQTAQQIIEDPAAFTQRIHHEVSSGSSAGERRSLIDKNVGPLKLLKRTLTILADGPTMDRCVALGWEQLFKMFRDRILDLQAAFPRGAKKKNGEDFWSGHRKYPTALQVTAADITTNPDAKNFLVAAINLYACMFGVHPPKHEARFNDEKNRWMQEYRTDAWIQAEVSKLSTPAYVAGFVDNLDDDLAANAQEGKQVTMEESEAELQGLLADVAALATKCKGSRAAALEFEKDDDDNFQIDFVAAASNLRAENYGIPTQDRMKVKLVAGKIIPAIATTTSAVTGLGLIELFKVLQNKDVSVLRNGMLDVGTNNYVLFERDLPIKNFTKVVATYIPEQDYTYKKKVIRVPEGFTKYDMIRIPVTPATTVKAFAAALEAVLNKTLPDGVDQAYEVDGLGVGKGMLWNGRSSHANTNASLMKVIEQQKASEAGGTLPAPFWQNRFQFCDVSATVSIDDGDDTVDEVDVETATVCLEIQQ
In words: Leishmania donovani Ubiquitin Activating Enzyme (LdE1). Format: functional. To be noted: 30 µM.

Assay [3] has as its target AMP-activated protein kinase, AMPK (Homo sapiens) (UniProt P54646+O43741+P54619+Q9UGJ0+Q9Y478+Q13131+Q9UGI9). In words: AMP-dependent Kinase enzyme assay. An in vitro enzyme assay that detects ADP turnover that is directly proportional to AMPK activity. This uses naive AMPK that is activated during the assay with MK-8722. To be noted: 30 µM. It counts as functional.
Assay [4] addresses Sialic acid-binding Ig-like lectin 9 (Homo sapiens) (UniProt Q9Y336). Put plainly: Hs-Siglec9 ALPHAscreen SOP 20170721. To be noted: 10 µM.
In another assay the test system is Trypanosoma cruzi. In words: Trypanosoma cruzi phosphomannomutase and mannose-1-phosphate guanylyltransferase assay. It counts as functional. To be noted: 10 µM.
For assay [5], the target named is T2, Arginase-2, mitochondrial (Homo sapiens) (UniProt P78540).
T2 sequence (whole entry): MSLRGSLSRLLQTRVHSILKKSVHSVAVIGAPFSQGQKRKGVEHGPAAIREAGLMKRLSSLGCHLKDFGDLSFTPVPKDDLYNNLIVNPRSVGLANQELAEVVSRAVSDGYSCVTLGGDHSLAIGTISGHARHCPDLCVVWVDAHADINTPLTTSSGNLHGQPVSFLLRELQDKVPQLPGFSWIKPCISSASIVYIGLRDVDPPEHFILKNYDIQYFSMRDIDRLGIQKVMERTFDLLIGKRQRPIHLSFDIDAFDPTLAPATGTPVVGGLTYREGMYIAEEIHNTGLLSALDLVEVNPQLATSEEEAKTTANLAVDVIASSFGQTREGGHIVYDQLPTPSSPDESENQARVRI
Put plainly: in vitro enzyme assay to detect the production of urea directly proportional to the activity of Arginase II. Also: in the data most compounds retested in dose-response had high values. Format: functional. To be noted: 33.3 µM.

In assay [6] the target is T3, Proteasome subunit beta (Trypanosoma cruzi) (UniProt O96673).
T3 sequence (whole entry): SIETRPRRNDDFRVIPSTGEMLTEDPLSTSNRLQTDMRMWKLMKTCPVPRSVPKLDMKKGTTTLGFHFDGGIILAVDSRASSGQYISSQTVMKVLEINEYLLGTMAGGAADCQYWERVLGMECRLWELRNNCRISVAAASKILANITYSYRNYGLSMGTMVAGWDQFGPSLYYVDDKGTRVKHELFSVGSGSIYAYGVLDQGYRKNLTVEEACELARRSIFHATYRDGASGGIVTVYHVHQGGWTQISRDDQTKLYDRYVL
Put plainly: Trypanosoma cruzi proteasome chymotrypsin-like activity (TcProtChymo) assay. Also: in the data most compounds retested in dose-response had high values. It counts as functional. To be noted: 9.37 µM.

The species entered for the next assay is Homo sapiens. In words: To identify inhibition of the IFN signalling (Jak-Stat) pathway via expression of an eGFP reporter gene under the control of an IFN-stimulated response element (ISRE) containing MxA promoter. Format: functional. To be noted: 30 µM. A general note: A reporter such as luciferase makes a cellular process visible.
Assay [7] deals with T4, Tyrosyl-tRNA synthetase, putative (Trypanosoma cruzi (strain CL Brener)) (UniProt Q4DSP6).
T4 sequence (whole entry): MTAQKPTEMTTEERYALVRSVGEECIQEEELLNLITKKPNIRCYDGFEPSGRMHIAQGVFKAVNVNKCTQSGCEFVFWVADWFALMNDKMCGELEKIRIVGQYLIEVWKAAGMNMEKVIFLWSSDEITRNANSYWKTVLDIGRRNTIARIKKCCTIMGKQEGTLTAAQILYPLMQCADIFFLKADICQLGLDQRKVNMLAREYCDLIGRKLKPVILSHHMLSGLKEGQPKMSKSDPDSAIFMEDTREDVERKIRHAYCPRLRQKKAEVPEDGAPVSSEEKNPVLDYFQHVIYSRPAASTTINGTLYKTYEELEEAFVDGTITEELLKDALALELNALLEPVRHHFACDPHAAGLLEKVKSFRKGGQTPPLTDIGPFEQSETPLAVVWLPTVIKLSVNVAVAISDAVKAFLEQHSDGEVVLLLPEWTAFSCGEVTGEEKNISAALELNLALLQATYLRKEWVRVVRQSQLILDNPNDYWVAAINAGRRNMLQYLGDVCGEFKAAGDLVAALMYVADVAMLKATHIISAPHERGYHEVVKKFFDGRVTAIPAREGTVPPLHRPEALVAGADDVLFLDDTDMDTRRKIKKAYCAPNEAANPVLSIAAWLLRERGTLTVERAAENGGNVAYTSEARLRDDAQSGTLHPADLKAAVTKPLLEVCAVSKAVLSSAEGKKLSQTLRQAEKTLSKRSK
In words: Trypanosoma cruzi tyrosyl tRNA synthetase (TcYRS) _High Tyrosine SOP. Also: in the data most compounds retested in dose-response had high values. It counts as functional. To be noted: 30 µM.

For assay [8], the target named is T4, Tyrosyl-tRNA synthetase, putative (Trypanosoma cruzi (strain CL Brener)). Put plainly: Trypanosoma cruzi tyrosyl tRNA synthetase (TcYRS) SOP. It counts as functional. To be noted: 30 µM.
Assay [9] concerns the target Chromo domain-containing protein 1 (Saccharomyces cerevisiae (strain ATCC 204508 / S288c) (Baker's yeast)) (UniProt P32657). In words: ScCHD-1 Enzyme Inhibition Assay. Also: in the data most compounds retested in dose-response had high values. Format: functional. To be noted: 30 µM.

Sialic acid-binding Ig-like lectin 9 (Homo sapiens), sequence (Q9Y336 whole entry): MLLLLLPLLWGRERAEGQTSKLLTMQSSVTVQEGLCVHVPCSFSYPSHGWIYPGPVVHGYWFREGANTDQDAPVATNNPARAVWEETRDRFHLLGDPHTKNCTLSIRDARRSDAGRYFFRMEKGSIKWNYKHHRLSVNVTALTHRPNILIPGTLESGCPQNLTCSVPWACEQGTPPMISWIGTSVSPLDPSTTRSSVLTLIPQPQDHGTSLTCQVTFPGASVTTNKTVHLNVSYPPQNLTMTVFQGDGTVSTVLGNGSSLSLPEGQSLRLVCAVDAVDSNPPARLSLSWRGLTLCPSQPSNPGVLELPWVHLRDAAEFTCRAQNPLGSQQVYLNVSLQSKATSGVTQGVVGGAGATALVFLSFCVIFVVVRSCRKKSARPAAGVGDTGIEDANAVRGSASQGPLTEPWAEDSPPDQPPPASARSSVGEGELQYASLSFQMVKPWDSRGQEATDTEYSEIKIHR
Protein translocase subunit SecA (Escherichia coli (strain K12)), sequence (P10408 whole entry): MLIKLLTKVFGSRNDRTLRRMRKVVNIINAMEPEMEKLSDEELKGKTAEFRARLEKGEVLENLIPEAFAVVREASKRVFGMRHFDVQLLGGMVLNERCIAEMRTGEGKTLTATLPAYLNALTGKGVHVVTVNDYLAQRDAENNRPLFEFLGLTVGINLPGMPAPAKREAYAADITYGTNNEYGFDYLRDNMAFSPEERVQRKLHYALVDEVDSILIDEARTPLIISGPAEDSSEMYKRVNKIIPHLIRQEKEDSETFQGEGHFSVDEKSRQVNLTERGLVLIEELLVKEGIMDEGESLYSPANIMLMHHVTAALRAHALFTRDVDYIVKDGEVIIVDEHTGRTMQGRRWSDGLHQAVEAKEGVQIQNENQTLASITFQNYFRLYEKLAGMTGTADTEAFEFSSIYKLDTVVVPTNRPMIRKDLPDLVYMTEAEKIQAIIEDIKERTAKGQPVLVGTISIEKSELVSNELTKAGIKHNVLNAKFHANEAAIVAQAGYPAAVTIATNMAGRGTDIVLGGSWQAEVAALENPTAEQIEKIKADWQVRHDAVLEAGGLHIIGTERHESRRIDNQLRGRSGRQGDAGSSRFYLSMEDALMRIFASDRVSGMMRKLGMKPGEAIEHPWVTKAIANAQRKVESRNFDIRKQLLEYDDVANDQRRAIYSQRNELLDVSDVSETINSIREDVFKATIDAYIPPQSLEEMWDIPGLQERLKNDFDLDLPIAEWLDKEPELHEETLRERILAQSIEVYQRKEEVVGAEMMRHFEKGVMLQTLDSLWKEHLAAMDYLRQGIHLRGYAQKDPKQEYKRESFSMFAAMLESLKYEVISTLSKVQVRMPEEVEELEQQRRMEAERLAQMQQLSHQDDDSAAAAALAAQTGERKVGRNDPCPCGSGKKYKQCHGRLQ
Chromo domain-containing protein 1 (Saccharomyces cerevisiae (strain ATCC 204508 / S288c) (Baker's yeast)), sequence (P32657 whole entry, the tested form may be a part): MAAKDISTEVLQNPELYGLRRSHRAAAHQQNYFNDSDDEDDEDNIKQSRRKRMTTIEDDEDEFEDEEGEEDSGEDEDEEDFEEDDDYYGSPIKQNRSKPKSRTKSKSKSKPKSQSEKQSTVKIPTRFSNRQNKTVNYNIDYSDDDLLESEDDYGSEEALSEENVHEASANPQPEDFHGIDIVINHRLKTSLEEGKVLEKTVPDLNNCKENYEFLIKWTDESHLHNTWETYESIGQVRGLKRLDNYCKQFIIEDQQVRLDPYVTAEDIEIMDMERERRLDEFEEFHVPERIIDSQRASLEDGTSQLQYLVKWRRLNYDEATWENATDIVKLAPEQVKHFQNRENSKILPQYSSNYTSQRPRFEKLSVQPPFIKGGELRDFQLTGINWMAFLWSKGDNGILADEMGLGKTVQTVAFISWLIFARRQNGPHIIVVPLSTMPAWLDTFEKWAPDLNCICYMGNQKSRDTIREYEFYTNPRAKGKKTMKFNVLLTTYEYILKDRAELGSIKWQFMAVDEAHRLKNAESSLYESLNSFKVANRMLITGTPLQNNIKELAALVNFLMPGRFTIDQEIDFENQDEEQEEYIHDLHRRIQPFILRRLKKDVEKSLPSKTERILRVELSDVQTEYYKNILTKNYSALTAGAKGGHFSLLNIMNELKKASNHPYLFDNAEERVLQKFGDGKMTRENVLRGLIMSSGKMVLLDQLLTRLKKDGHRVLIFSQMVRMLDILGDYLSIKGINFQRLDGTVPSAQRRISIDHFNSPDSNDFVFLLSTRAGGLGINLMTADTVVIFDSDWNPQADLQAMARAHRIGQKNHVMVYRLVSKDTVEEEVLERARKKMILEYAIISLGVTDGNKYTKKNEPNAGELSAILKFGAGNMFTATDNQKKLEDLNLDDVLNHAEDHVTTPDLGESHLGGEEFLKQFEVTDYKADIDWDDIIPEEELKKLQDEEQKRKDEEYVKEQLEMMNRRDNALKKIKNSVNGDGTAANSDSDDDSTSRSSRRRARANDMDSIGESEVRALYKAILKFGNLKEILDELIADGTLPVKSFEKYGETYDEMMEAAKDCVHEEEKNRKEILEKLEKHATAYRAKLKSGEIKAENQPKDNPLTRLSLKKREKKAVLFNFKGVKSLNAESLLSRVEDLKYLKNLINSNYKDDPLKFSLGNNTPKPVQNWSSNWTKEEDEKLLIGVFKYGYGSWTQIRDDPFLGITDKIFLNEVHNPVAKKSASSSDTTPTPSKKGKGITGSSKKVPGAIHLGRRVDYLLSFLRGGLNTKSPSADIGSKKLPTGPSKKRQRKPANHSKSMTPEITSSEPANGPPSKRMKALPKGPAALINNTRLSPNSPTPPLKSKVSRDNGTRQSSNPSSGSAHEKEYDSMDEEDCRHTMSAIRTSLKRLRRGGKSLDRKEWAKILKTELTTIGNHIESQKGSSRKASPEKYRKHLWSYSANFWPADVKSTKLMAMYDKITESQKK

With `Cc1ccc(CNS(=O)(=O)CC2=NC(=O)n3cccc3C2=O)cc1`, the Percent Effect in assay [1] was 0.952%; in [2], -9.33%; in assay [3], 7.77%; in [4], 4.14%; in the assay with Trypanosoma cruzi it was -1.77%; in assay [5], -4.4%. Further, the Percent Effect in assay [6] is 7.21%; in the assay filed under Homo sapiens, -19.8%; in assay [7], -2.12%; in [8] it was 0%; in assay [9], 2.54%.

For `COC(=O)C(NC(=O)c1ccco1)c1cc(F)ccc1F` (stereo unspecified), the Percent Effect was -3.29% in assay [1]; 5.2% in [2]; 19.7% in [3]; 11.4% in [4]; 6.93% in the assay with Trypanosoma cruzi; -0.712% in assay [5]. The Percent Effect was 9.46% in [6]; -16.9% in the assay listed under Homo sapiens; 1.94% in assay [7]; 14.6% in assay [8]; -8.66% in [9].

On to `CCC(=O)N1CC[C@@H](c2ccc3ccccc3c2)[C@H](O)C1`, for which the Percent Effect was -3.58% in assay [1]; 8% in assay [2]; -2.44% in [3]; 14.3% in [4]; 5.94% in the assay on Trypanosoma cruzi; 24% in [5]. For the same molecule, the Percent Effect in assay [6] was 16.2%; in the assay filed under Homo sapiens, 11.8%; in assay [7], 4.92%; in [8], 11.1%; in [9], -8.24%.

`CCN(C)c1ccc(C(=O)N(CCOC)Cc2ccccn2)cc1`: the Percent Effect in assay [1] was -4.29%; in [2], 21.3%; in [3], -3.55%; in assay [4], 21.4%; in the assay with Trypanosoma cruzi, 7.89%; in assay [5], 38.5%. Besides, the Percent Effect in assay [6] is 15.2%; in the assay filed under Homo sapiens, 20.7%; in assay [7], 6.01%; in [8], 21%; in assay [9], -5.22%.

Consider `Cc1nc(C2(NCC(=O)NCCc3cccs3)CCCC2)no1`, for which the Percent Effect in assay [1] is -2.85%; in [2], 7.89%; in assay [3] it was -3.1%; in assay [4], 0.327%; with Trypanosoma cruzi, -4.38%; in assay [5], -9.47%. For the same molecule, the Percent Effect in assay [6] is 15.1%; in the assay filed under Homo sapiens, 6.74%; in assay [7], 2.13%; in [8], 15.6%; in assay [9], -1.92%.

With `O=C(NCC(Cc1cccc(F)c1)N1CCCC1=O)c1ccccc1` (stereo unspecified), the Percent Effect is -6.41% in [1]; -5.48% in [2]; 27.6% in assay [3]; -11% in assay [4]; -5.68% in the assay with Trypanosoma cruzi; 0% in assay [5]. In addition, the Percent Effect in [6] is 13.1%; in the assay listed under Homo sapiens, 6.32%; in assay [7], 1.07%; in [8], 5%; in assay [9], -2.23%.

Consider `O=C(COc1cccc(Br)c1)N1CCOCC1c1ncon1` (stereo unspecified), for which the Percent Effect is -1.32% in assay [1]; -2.7% in assay [2]; -2.58% in assay [3]; -3.06% in assay [4]; 6.13% in the assay with Trypanosoma cruzi; 1.6% in assay [5]. In addition, the Percent Effect is 1.44% in assay [6]; -26.1% in the assay listed under Homo sapiens; 1.48% in assay [7]; -1.24% in assay [8]; -4.52% in [9].

Turning to `COc1ccccc1S(=O)(=O)Nc1ccc2c(C(=O)O)c[nH]c2c1`, the Percent Effect in assay [1] is -5.95%; in [2] it was -10.4%; in assay [3] it was -64.6%; in assay [4], 10.9%; with Trypanosoma cruzi, 8.05%; in assay [5], -4.98%. For the same molecule, the Percent Effect in assay [6] was 8.28%; in the assay listed under Homo sapiens, 14.3%; in assay [7] it was 0%; in assay [8] it was 12.2%; in [9], -7.94%.

`CC(C)c1n[nH]c(C2CN(C(=O)C3=COCC3)CCO2)n1` (stereo unspecified): the Percent Effect was -3.67% in assay [1]; 2.63% in assay [2]; 1.65% in assay [3]; 11.9% in [4]; 0.0934% with Trypanosoma cruzi; 5.4% in [5]. Further, the Percent Effect in assay [6] is -5.33%; in the assay listed under Homo sapiens it was -8.69%; in [7], 2.46%; in [8] it was 3.7%; in assay [9], 10.5%.

With `CC(C)C(=O)N1CCN(C(=O)c2cscn2)[C@H]2CS(=O)(=O)C[C@H]21`, the Percent Effect was -2.31% in assay [1]; 15.3% in assay [2]; -5.83% in [3]; 5.33% in assay [4]; 2.04% in the assay with Trypanosoma cruzi; 4.42% in assay [5]. The Percent Effect in [6] is 13.9%; in the assay filed under Homo sapiens, -3.92%; in assay [7], 3.16%; in [8], 12.8%; in assay [9], -0.218%.

Turning to `CC(C)c1nn(C)c(N(C)C)c1CNCCC(=O)NC1CCCC1`, the Percent Effect was -6.71% in [1]; 21.1% in assay [2]; -15.3% in assay [3]; 3.05% in assay [4]; 10.4% in the assay on Trypanosoma cruzi; 1.08% in [5]. Further, the Percent Effect in assay [6] was 13.4%; in the assay filed under Homo sapiens, -19.1%; in assay [7] it was 7.39%; in [8], 23.5%; in [9], -6.05%.

The values are drawn from ChEMBL document CHEMBL3988442, “University of Dundee, Small-Polar-MMV Screening Library” (2021).
